aSyn UTR act: Activators via SNCA 5'UTR binding, MLPCN. alpha-synuclein 5'UTR reporter, activators screen. activity score, % (tested at 7.5 µM), hits read low. hit rate 7.1% among 300,000. AID 1814, 2009; in the data active = activity score below about -60%
Each line names hits and unclear results; the compound was inactive in the other large screens. Only a sample is shown.

Cc1cc(-c2ccc(C(C)C)c(S(=O)(=O)N3CCN(c4ccccc4)CC3)c2)on1	none
NCCOc1ccc(C23CC4CC(CC(C4)C2)C3)cc1	none
Cc1cc(C(=O)Nc2ccc(N3CCCC3)c(Cl)c2)ccc1[N+](=O)[O-]	aSyn UTR act -61.8
COC(=O)c1ccc(N=NNc2ccc(C(=O)OC)cc2)cc1	aSyn UTR act -86
Cc1ccc(C(=O)CC(=O)c2ccccc2)cc1	aSyn UTR act -238
N#Cc1cn(-c2ccccc2)nc1-c1cc2ccccc2oc1=O	aSyn UTR act -63.2
CCC(=O)Nc1cccc(-c2nnc(SCC(=O)c3ccccc3)n2C)c1	aSyn UTR act -103
O=C(NC(=O)c1ccccc1)NC1(C(F)(F)F)OCCO1	aSyn UTR act -113.1
Cc1cc(-c2ccc(N3CCOCC3)cc2)nc2ccccc12	aSyn UTR act -307.5
COC(=O)c1c(-c2cccnc2)csc1NC(=O)c1ccc2c(c1)OCO2	aSyn UTR act -76
c1csc(C2Nc3ccccc3-c3nc4ccccc4n32)c1 (stereo unspecified)	aSyn UTR act -82.6
CC(=O)c1sc(NC(=O)c2cnc(Cl)c(Cl)c2)nc1C	aSyn UTR act -128
Nc1nn(-c2ccccc2)c(N)c1N=Nc1ccccc1F	aSyn UTR act -98.0
O=C(N/N=C/c1ccccc1Cl)c1[nH]c2ccc(Br)cc2c1-c1ccccc1	none
N#C/C(=N\Nc1ccc([N+](=O)[O-])cc1)C(=N)N1CCOCC1	aSyn UTR act -108.8
COC(=O)N1N=C(c2ccccc2)CC1(O)C(F)(F)F (stereo unspecified)	aSyn UTR act -65
COC(=O)CNc1c(-c2ccccc2)nc2ccc(Br)cn12	aSyn UTR act -69.0
Cc1ccc(-c2nnc(COC(=O)c3cccs3)o2)cc1	aSyn UTR act -64
Clc1cccc(Oc2cnc3ccccc3n2)c1	aSyn UTR act -65.6
CCc1ccc(C(=O)COC(=O)c2ccc(-c3nnc(-c4ccccc4)o3)cc2)cc1	aSyn UTR act -161
Nc1ccc2oc(CCc3ccccc3)nc2c1	aSyn UTR act -118
Cc1ccc(NC(=O)/C=C/c2ccc([N+](=O)[O-])s2)c(C)c1	aSyn UTR act -93
Cc1nc2ccc(NC(=O)NCCCO)cc2s1	aSyn UTR act -63.7
COc1ccc(OCc2cc(C(=O)N3CCCC(CO)C3)no2)c2ccccc12 (stereo unspecified)	aSyn UTR act -102
C/C=C/c1ccc(OCC(=O)OCc2csc(Nc3ccc(C)cc3)n2)c(OC)c1	aSyn UTR act -176.8
C/C(=C\C(=O)Nc1nccs1)c1ccccc1	aSyn UTR act -197.1
Cc1cccc(-n2ncc3c(N4CCOCC4)ncnc32)c1	none
CCCCCCCCn1ccc(=N)cc1	none
CC(C)(O)C(=O)N/N=C\c1ccc(OC/C=C/c2ccccc2)cc1	aSyn UTR act -96
CC(C)n1nnnc1SCC(=O)Nc1ccc2c(c1)OCCO2	aSyn UTR act -109.1
CC(C)c1ccc(NC(=O)Nc2cnccn2)cc1	aSyn UTR act -211.5
O=C(Cc1ccccn1)c1ccc(F)cc1	aSyn UTR act -64
C[C@@H]1CN(C(=O)c2cc(COc3cccc(C(F)(F)F)c3)on2)C[C@H](C)O1	aSyn UTR act -138
Cc1cccc(OCc2n(CC(=O)OC3CC(C)CCC3C(C)C)c3ccccc3[n+]2C)c1 (stereo unspecified)	none
Cc1ccccc1NC(=O)OCc1ccccc1	aSyn UTR act -84
N#C/C(=C\C=C\c1ccccc1)C(=O)NCc1cccnc1	aSyn UTR act -70.4
Nc1nn2cc(-c3ccccc3)nc2c2ccccc12	aSyn UTR act -112
COc1ccc(-n2c(SCC(=O)Nc3ccc(Br)cc3)nc(O)cc2=O)cc1	aSyn UTR act -119
C=CCc1ccc(OCc2ccc(C(=O)OC)o2)c(OC)c1	aSyn UTR act -121.2
CCOc1ccc(-c2ccc(SCC(=O)N3CCN(c4ccccc4)CC3)nn2)cc1	aSyn UTR act -69.3
OC(COc1ccc(-c2ccccc2)cc1)CN1CCOCC1 (stereo unspecified)	aSyn UTR act -72.8
S=C(c1ccc(-c2ccc(Cl)cc2Cl)o1)N1CCCC1	aSyn UTR act -139.5
O=C(c1cc([N+](=O)[O-])ccc1N1CCOCC1)N1CCN(c2ccccc2)CC1	none
COc1ccccc1NC(=O)C(=O)N/N=C/c1cccs1	aSyn UTR act -147
COc1ccc(/C=N/n2c(N)nc(-c3ccccc3)c2-c2ccccc2)cc1	aSyn UTR act -62.6
CC(=O)n1nc(-c2ccccc2)nc1NCc1ccc(N(C)C)cc1	aSyn UTR act -131
CC(=O)Nc1ccc(NC(=O)CN(c2cccc([N+](=O)[O-])c2)S(C)(=O)=O)cc1	none
CC(C)Cn1c(/C=C/c2ccccc2)nc2ccccc21	aSyn UTR act -114
Cc1ccc(-c2csc(N=C(N)N)n2)c(C)c1	aSyn UTR act -94.2
CCCC(=O)c1ccc(-c2ccccc2)cc1	aSyn UTR act -70
COc1ccc(/C=N/Nc2nc(Nc3ccccc3)nc(N3CCCCC3)n2)cc1OC	aSyn UTR act -111
CCc1sc(C(=O)Nc2ccc3c(c2)OCCO3)cc1Br	aSyn UTR act -193
COc1ccc(-c2csc(-c3ccccc3)n2)c(OC)c1	aSyn UTR act -202
CN(C)c1ccc(NC2=C(Cl)C(=O)c3ccccc3C2=O)cc1	aSyn UTR act -116
COc1ccc(OC)c2sc(N(CCCN(C)C)C(=O)c3ccc(S(=O)(=O)N4CCc5ccccc5C4)cc3)nc12	none
CCn1c(O)c(C=Nc2ccccc2)sc1=S	aSyn UTR act -153.3
N/C(=N/OC(=O)c1ccccc1Cl)c1nonc1N	aSyn UTR act -84.9
C=CCn1c(O)c(N=NC(=S)Nc2ccccc2C)c2cc(S(=O)(=O)N3CCOCC3)ccc21	none
COc1ccc(NN=Nc2ccc([N+](=O)[O-])cc2)cc1	aSyn UTR act -240
N/C(=N\OC(=O)c1ccc2ccccc2c1)c1cccc([N+](=O)[O-])c1	aSyn UTR act -67
Cc1ccc(-c2cc(C(=O)N3CCCC3)no2)cc1	none
COc1cccc(C(=O)Cn2c(=N)n(C)c3ccccc32)c1	none
COc1ccc(C(=O)Nc2cccc3ccccc23)cc1	aSyn UTR act -137.7
O=C(NCc1nc2ccccc2[nH]1)c1cccs1	aSyn UTR act -64
COC(=O)Cc1ccc(NC(=O)c2cccs2)cc1	aSyn UTR act -159.0
COc1ccc(NC(=O)Nc2ccccc2F)cc1	aSyn UTR act -134
Cc1ccccc1/C(N)=N/OC(=O)c1cccs1	aSyn UTR act -120
O=C(Nc1nc2ccc(Cl)cc2s1)[C@@H]1CCCN1C(=O)c1cccs1	aSyn UTR act -92.1
Cc1ccc2c(c1)COc1c3ccc(C(=O)NCC4CC4)cc3nn1-2	aSyn UTR act -177
CCOC(=O)c1c(C)[nH]c(C(=O)Nc2ccc3c(c2)OCO3)c1C	aSyn UTR act -99
OC(COc1ccc(CNCCc2ccc(C(F)(F)F)cc2)cc1)CN1CCCCC1 (stereo unspecified)	none
COc1ccc(/C=C/C(=O)c2ccc[nH]2)c(OC)c1OC	aSyn UTR act -194.2
CCCOc1ccc(C(=O)Nc2cccnc2)cc1	aSyn UTR act -181
CN1CCN(C(c2ccc(Br)cc2)c2cc(Cl)c3cccnc3c2O)CC1 (stereo unspecified)	none
COc1ccc2[nH]c3c(C)c4ccncc4c(C)c3c2c1	none
Cc1cc(C)c2c(N)c(C(=O)N/N=C/c3ccccc3)sc2n1	aSyn UTR act -107.8
CNC(=S)Nc1ccc(Nc2ccccc2)cc1	aSyn UTR act -95
Cc1nc(NC(=O)c2ccc(Cl)cc2)nc2cc3c(cc12)OCO3	aSyn UTR act -84

Compound activity as filed in PubChem.
